Measurements: PubChem BioAssay
Activity calls are given as the source filed them.

How the values were obtained:
[1] = small molecules captured by biotinylated probe aFSTL3 – biochemical, small-molecule microarray, fluorescence 635/667, stem cell growth factor project, primary screen (AID 1064); conditions: higher = more signal;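 also: measures binding of the biotinylated anti-FSTL3 antibody to printed compounds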
[2] = binders from COS7 lysate, DM2A8 probe, primary screen, torsin A project, cell lysate, small-molecule microarray, fluorescence 635/667 (AID 1065); conditions: higher = more signal, COS7 lysate expressing mutant human TOR1A
[3] = small molecules captured by biotinylated probe aFGF2 – biochemical, small-molecule microarray, fluorescence 635/667, stem cell growth factor project, primary screen (AID 1067); conditions: higher = more signal;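 also: measures binding of biotinylated aFGF2 protein to printed compounds on slides; z-score merges feature fluorescence and signal-to-noise across triplicate slides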
[4] = small molecules captured by biotinylated probe aFGF10 – biochemical, small-molecule microarray, fluorescence 635/667, stem cell growth factor project, primary screen (AID 1071); conditions: higher = more signal;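 also: score merges 667 nm spot intensity and signal to noise from triplicate slides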
[5] = target: Neurogenic locus notch homolog protein 2 (Homo sapiens) (UniProt Q04721); experiment: small molecules binding Notch2 protein – biochemical, small-molecule microarray, 635 nm fluorescence, stem cell growth factors, primary screen (AID 1073); conditions: higher = more signal
[6] = target: Pro-neuregulin-1, membrane-bound isoform (Homo sapiens) (UniProt Q02297); experiment: small molecules binding neuregulin-1 protein – biochemical, small-molecule microarray, fluorescence 635/667, psychiatric disease protein project, primary screen (AID 1075); conditions: NRG1 binding, 635 nm fluorescence, higher = more signal;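 also: score combines 667 nm spot fluorescence with signal to noise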
Sequence of Pro-neuregulin-1, membrane-bound isoform (Homo sapiens) (Q02297 whole entry, looked up, the tested form may be a part, canonical isoform): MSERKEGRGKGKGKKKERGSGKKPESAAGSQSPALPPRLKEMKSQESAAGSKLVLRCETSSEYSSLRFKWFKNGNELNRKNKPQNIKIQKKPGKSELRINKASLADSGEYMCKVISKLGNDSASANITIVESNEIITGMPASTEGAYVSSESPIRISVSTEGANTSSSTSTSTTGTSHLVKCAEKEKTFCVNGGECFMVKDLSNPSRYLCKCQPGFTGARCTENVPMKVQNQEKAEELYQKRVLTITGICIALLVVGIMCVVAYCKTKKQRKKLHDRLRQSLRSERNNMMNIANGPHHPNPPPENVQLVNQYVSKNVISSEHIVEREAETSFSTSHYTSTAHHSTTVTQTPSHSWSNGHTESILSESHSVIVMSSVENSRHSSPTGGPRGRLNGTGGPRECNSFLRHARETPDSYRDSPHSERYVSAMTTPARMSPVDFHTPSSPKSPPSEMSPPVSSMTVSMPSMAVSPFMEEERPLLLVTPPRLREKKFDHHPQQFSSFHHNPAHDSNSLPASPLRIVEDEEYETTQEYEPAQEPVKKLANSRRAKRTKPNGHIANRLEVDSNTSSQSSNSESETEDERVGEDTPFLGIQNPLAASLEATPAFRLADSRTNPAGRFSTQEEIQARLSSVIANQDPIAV

[7] = tested on: Neuregulin-1 EGF-like domain; experiment: small molecules binding NRG1 EGF domain – biochemical, small-molecule microarray, 635 nm fluorescence, primary screen (AID 1081); conditions: higher = more signal;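 also: binding of the protein to compounds printed on small-molecule microarray slides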
[8] = FRG1 expression reporter modulators in myotubes – cell-based, C2C12 myotubes, firefly/Renilla luciferase, luminescence, FRG1 inhibition for FSHD, primary screen (AID 1084); conditions: FRG1 promoter luciferase, higher = more signal, called active from +8 up or from −8 down
[9] = small molecules captured by biotinylated probe aFST – biochemical, small-molecule microarray, fluorescence 635/667, stem cell growth factor project, primary screen (AID 1086); conditions: higher = more signal;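 also: score merges 667 nm fluorescence with signal-to-noise of each printed compound spot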
[10] = binders of probe aHhip on microarray, primary screen, stem cell growth factor project, biochemical, small-molecule microarray, fluorescence 635/667 (AID 1087); conditions: higher = more signal;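 also: score merges spot fluorescence at 667nm with spot signal to noise ratio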
[11] = tested on: PRMT1 (protein arginine N-methyltransferase 1); experiment: small molecules binding arginine methyltransferase PRMT1 – biochemical, small-molecule microarray, 635 nm fluorescence, primary screen (AID 1088); conditions: higher = more signal;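 also: binding of Prmt1 protein to compounds spotted on small-molecule microarray slides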
[12] = growth effects on S. cerevisiae YJM789 – YJM789 clinical isolate, OD600, 24 h, basal, primary screen (AID 1089); conditions: higher = more signal, called active from +8 up or from −8 down;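 also: growth of clinical yeast isolate S. cerevisiae YJM 789 seeded 1000 cells per well; test concentration not given here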
[13] = S. pombe growth modifiers, basal conditions – strain 972, OD600, 24 h, no modulator, primary screen (AID 1090);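 also: basal condition with compound alone and no growth modifier present; test concentration not given here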; conditions: S. pombe 972 growth, higher = more signal, called active from +8 up or from −8 down
[14] = budding yeast growth modifiers under rapamycin – strain BY4716, OD600, 96 h, primary screen (AID 1091); also: test concentration not given here; conditions: S. cerevisiae BY4716 + rapamycin, higher = more signal, called active from +8 up or from −8 down
[15] = target: Torsin-1A-interacting protein 2 (Homo sapiens) (UniProt Q8NFQ8); experiment: small molecules binding lysate-expressed LULL1 – cell lysate, human LULL1 lysate, 635/667 nm fluorescence, primary screen (AID 1092); conditions: small-molecule microarray, hLULL1 lysate binding, 635 nm fluorescence; higher = more signal;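 also: probe is lysate of COS7 cells overexpressing human LULL1; score merges per-feature 667 nm fluorescence with signal-to-noise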
Sequence of Torsin-1A-interacting protein 2 (Homo sapiens) (Q8NFQ8 whole entry, looked up): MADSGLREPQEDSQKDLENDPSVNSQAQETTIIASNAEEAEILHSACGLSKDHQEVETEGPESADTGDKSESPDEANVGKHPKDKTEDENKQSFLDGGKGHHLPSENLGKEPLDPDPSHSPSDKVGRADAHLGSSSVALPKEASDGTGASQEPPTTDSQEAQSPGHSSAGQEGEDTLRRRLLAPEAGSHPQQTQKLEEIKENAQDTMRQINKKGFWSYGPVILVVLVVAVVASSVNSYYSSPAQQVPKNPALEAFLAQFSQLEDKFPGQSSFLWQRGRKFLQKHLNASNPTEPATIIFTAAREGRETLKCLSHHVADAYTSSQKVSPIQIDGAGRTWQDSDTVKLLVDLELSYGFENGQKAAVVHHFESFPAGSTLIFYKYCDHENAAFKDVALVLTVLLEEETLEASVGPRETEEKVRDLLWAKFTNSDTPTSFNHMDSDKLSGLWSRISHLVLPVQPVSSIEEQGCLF

[16] = optical density change of DRC41 E. coli – strain DRC41, OD650, 24 h, E. coli filamentation project, primary screen (AID 1093);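 also: MC1000 strain lacking acrAB efflux and sulA so SOS filamentation is blocked; test concentration not given here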; conditions: E. coli DRC41 growth, higher = more signal, called active from +8 up or from −8 down
[17] = probe aLefty2 binding to arrayed compounds – biochemical, biotinylated probe, 635/667 nm fluorescence, primary screen (AID 1094); conditions: small-molecule microarray, higher = more signal;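 also: score merges spot fluorescence near 667 nm with spot signal-to-noise ratio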
[18] = tested on: Noggin (protein binding on small-molecule microarray); experiment: small molecules binding Noggin protein – biochemical, 635/667 nm fluorescence, primary screen (AID 1095); conditions: 635 nm fluorescence, higher = more signal;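 also: score merges 667 nm feature fluorescence with signal to noise over triplicate slides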
[19] = target: Neurogenic locus notch homolog protein 3 (Homo sapiens) (UniProt Q9UM47); experiment: small molecules binding NOTCH3 protein – biochemical, 635/667 nm fluorescence, primary screen (AID 1096); conditions: small-molecule microarray, 635 nm fluorescence, higher = more signal
Sequence of Neurogenic locus notch homolog protein 3 (Homo sapiens) (Q9UM47 whole entry, looked up): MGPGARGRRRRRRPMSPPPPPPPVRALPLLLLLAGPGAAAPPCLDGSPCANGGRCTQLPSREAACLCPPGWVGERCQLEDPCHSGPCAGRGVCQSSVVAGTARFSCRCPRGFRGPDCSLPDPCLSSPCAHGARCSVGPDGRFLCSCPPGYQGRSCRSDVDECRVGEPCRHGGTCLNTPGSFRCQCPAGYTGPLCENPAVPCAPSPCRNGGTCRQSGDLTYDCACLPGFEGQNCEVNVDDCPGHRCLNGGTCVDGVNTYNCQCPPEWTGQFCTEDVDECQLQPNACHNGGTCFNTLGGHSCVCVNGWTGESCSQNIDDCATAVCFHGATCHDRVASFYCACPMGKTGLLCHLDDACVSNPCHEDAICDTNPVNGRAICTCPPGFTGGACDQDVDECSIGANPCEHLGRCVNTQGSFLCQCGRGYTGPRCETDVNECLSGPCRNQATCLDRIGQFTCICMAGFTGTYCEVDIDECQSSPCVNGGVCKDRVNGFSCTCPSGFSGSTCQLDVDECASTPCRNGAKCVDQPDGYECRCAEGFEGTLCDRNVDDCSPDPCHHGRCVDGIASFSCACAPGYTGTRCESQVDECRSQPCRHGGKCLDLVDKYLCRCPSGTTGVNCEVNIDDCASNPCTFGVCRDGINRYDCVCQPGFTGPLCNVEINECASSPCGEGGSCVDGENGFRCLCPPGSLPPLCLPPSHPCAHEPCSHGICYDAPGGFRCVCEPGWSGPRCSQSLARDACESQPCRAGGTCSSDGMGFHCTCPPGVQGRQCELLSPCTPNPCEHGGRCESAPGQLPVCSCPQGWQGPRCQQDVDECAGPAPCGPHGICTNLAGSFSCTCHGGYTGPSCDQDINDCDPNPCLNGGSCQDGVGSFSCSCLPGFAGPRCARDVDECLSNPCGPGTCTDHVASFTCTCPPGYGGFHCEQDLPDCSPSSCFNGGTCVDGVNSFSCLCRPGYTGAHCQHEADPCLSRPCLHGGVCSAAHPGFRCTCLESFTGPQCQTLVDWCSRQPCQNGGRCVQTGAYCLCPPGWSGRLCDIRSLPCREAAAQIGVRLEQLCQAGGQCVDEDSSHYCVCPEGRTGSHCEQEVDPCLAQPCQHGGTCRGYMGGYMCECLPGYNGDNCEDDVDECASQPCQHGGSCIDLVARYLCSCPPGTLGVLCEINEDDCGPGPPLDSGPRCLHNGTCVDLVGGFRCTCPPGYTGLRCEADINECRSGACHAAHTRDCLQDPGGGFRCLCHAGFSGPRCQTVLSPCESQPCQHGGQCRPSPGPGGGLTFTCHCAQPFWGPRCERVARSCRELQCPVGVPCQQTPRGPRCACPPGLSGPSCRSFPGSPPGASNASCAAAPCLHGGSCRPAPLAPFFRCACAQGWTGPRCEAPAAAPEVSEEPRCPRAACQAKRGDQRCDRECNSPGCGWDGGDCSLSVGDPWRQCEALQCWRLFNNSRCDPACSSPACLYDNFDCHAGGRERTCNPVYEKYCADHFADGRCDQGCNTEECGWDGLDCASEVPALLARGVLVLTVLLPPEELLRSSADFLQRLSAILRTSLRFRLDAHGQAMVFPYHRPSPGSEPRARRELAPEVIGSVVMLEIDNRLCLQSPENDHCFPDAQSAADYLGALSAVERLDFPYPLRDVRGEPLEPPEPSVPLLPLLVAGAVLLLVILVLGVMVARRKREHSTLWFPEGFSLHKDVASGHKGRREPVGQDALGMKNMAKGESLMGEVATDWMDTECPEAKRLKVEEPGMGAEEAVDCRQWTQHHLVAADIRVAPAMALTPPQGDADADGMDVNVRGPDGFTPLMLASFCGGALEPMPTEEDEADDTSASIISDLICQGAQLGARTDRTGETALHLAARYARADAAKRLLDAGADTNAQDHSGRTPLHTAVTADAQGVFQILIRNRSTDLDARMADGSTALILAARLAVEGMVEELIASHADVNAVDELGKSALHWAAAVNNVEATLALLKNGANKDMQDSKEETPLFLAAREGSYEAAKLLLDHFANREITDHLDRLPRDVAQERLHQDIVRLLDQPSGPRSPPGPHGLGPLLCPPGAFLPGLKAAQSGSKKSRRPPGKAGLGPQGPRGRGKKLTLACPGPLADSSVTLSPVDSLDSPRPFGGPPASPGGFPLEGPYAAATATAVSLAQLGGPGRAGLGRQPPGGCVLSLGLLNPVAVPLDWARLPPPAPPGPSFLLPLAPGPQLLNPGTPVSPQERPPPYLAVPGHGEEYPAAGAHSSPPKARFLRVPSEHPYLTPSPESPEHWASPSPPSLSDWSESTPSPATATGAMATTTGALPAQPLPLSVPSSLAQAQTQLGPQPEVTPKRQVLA

[20] = probe aEGFR binding to arrayed compounds – biochemical, biotinylated probe, 635/667 nm fluorescence, primary screen (AID 1097); conditions: small-molecule microarray, higher = more signal;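 also: probe is a biotinylated anti-EGFR antibody binding compounds printed on slides; score combines fluorescence near 667 nm and signal to noise of each spot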

C=C(C(=O)CC[C@@H](OC(C)=O)c1ccc(CO)o1)C(C)C
composite z-score [1]: -0.0468
composite z-score [2]: -0.0472
composite z-score [3]: -0.08
composite z-score [4]: 0.114
composite z-score [5]: 0.17
composite z-score [6]: -0.116
composite z-score [7]: 0.0816
z-score [8]: 0.776 (inactive)
composite z-score [9]: -0.105
composite z-score [10]: 0.0749
composite z-score [11]: 1.2
z-score [12]: -2.4 (inactive)
z-score [13]: -0.357 (inactive)
z-score [14]: -0.561 (inactive)
composite z-score [15]: 0.288
z-score [16]: 0.331 (inactive)
composite z-score [17]: -0.186
composite z-score [18]: 1.28
composite z-score [19]: 0.982
composite z-score [20]: -0.15

CC(C)(C)OC(=O)CC[C@@]1(C(=O)NCc2ccccc2)N=C(c2ccc(OCCCO)cc2)O[C@@H]1c1ccccc1N=[N+]=[N-]
composite z-score [1]: 0.418
composite z-score [2]: 0.559
composite z-score [3]: 0.246
composite z-score [4]: 0.885
composite z-score [5]: 1.64
composite z-score [6]: 1.75
composite z-score [7]: 0.968
z-score [8]: 1.16 (inactive)
composite z-score [9]: 1.13
composite z-score [10]: 0.0115
composite z-score [11]: 1.56
z-score [12]: 0.704 (inactive)
z-score [13]: 0.501 (inactive)
z-score [14]: 3.64 (inactive)
composite z-score [15]: 3.25
z-score [16]: 0.516 (inactive)
composite z-score [17]: 0.372
composite z-score [18]: 0.878
composite z-score [19]: 1.05
composite z-score [20]: 0.224

CCOC(=O)C1=CC[C@@H](c2cccc(Cl)c2)N(S(=O)(=O)c2ccc(C)cc2)C1
composite z-score [1]: 0.432
composite z-score [2]: 0.627
composite z-score [3]: 0.067
composite z-score [4]: 0.336
composite z-score [5]: 0.0142
composite z-score [6]: 1.31
composite z-score [7]: 1.2
z-score [8]: -2.76 (inactive)
composite z-score [9]: 0.329
composite z-score [10]: -0.0994
composite z-score [11]: 0.335
z-score [12]: -1.89 (inactive)
z-score [13]: -0.0856 (inactive)
z-score [14]: 0.311 (inactive)
composite z-score [15]: 2.54
z-score [16]: -0.363 (inactive)
composite z-score [17]: 0.0771
composite z-score [18]: 0.0745
composite z-score [19]: 0.126
composite z-score [20]: -0.0803

O=C1NC(=O)C2C1C=CC(C(O)c1c(F)cccc1Cl)N2Nc1ccc(Cl)cc1Cl (stereo not given)
composite z-score [1]: 1.38
composite z-score [2]: 1.79
composite z-score [3]: 0.0389
composite z-score [4]: 0.424
composite z-score [5]: 1.29
composite z-score [6]: 1.37
composite z-score [7]: 1.17
z-score [8]: -1.03 (inactive)
composite z-score [9]: 1.22
composite z-score [10]: -0.216
composite z-score [11]: 0.0621
z-score [12]: -20.9 (active)
z-score [13]: -1.98 (inactive)
z-score [14]: 1.65 (inactive)
composite z-score [15]: 3.2
z-score [16]: -3.22 (inactive)
composite z-score [17]: 0.319
composite z-score [18]: -0.836
composite z-score [19]: 0.53
composite z-score [20]: 0.0069

C=C(CCCC)/C(=C/C[C@@H](OC(=O)c1ccncc1)c1ccccc1OCCO)c1cnc2ccccc2c1
composite z-score [1]: -0.5
composite z-score [2]: 0.517
composite z-score [3]: 0.165
composite z-score [4]: 1.17
composite z-score [5]: 1.33
composite z-score [6]: 0.611
composite z-score [7]: 1.04
z-score [8]: -1.53 (inactive)
composite z-score [9]: 0.574
composite z-score [10]: 0.469
composite z-score [11]: 1.55
z-score [12]: -0.868 (inactive)
z-score [13]: -1.2 (inactive)
z-score [14]: 1.65 (inactive)
composite z-score [15]: 1.26
z-score [16]: 0.514 (inactive)
composite z-score [17]: -0.127
composite z-score [18]: 1.9
composite z-score [19]: 1.05
composite z-score [20]: -0.0028
